This is an account of results in PubChem BioAssay (EPA / NIEHS).

The term AC50 denotes the midpoint of the concentration-response curve, whichever way the signal moves.

Where “and” joins values, the source holds several entries; their conditions need not be identical. Identical values can stand only once. Calls of active or inactive are those of the source. The calls were made as follows: active = hit-call score of the fitted dose curve at least 0.9, where 1 is the maximum; inactive = score below 0.9.

Read-out in this assay: TIMP metallopeptidase inhibitor 1 (TIMP1), TIMP1 (gene 7076)
Briefly: BSK_hDFCGF_TIMP1: BioMAP Diversity Plus: hDFCGF Assay for TIMP metallopeptidase inhibitor 1 (TIMP1) Biomarker Activity (AID 2283062). To be noted: primary human foreskin fibroblasts; actives raise or lower the signal. As for the experimental part:
BSK_hDFCGF is a cell-based, multiplexed-readout assay that uses foreskin fibroblast, a human skin primary cell, with measurements taken at 24 hours after chemical dosing in a 96-well plate.BSK_hDFCGF_TIMP1 is an assay component measured in the BSK_hDFCGF assay. It measures TIMP-1 antibody related to regulation of gene expression using ELISA technology.Data from the assay component BSK_hDFCGF_TIMP1 was analyzed into 1 assay endpoint. This assay endpoint, BSK_hDFCGF_TIMP1, was analyzed with bidirectional fitting relative to DMSO as the negative control and baseline of activity. Using a type of binding reporter, gain or loss-of-signal activity can be used to understand changes in the signaling as they relate to the gene TIMP1. Furthermore, this assay endpoint can be referred to as a primary readout, because this assay has produced multiple assay endpoints where this one serves a signaling function. To generalize the intended target to other relatable targets, this assay endpoint is annotated to the protease inhibitor intended target family, where the subfamily is metalloproteinase inhibitor.
The levels of cell surface (or secreted, indicated by the prefix "s") biomarker endpoints were measured by ELISA. Overt cytotoxicity to cells in confluent adherent cultures (all systems other than the BT system) was assessed by measuring total protein levels using sulforhodamine B (SRB) staining in parallel cultures at the time of biomarker measurements, indicated as SRB endpoints. For proliferation assays for adherent cell types, individual cell types are cultured at sub-confluence and relative cell numbers quantified by SRB staining at time points optimized for each system (48 h: 3C and CASM3C systems; 72 h: BT and HDF3CGF systems; 96 h: SAg system). SRB was performed by staining cells with 0.1% SRB after fixation with 10% TCA and reading wells at 560 nm.Viability and proliferation of PBMC (T cells) was quantified by Alamar Blue reduction for the SAg and BT systems. For PBMC viability (referred to as PBMC Cytotoxicity within the assay endpoint names), cells were plated (75,000/well in a 96-well plate) and then chemical samples added for 1 h before addition of activators, SEB and TSST-1 (20 ng/mL final concentration each). Cells were incubated for 90 h. Then, Alamar Blue (20 uL/well) (Invitrogen, Cat DAL1100) was added for 6 h, and the plates were read with a fluorescence microplate reader at 546/580 nm (excitation/emission). For PBMC proliferation, cells were plated and activated as above but incubated for only 16 h prior to addition of Alamar Blue. Plates were read after 6 h.
For `O=[N+]([O-])c1cc(S(=O)(=O)Nc2ccccc2)ccc1Nc1ccccc1`, the AC50 is 30.3 µM (active) and 29.5 µM (active).

As for `O=C(C(=O)c1ccccc1)c1ccccc1`, the outcome was inactive.

For `CC[N+](CC)(CC(=O)Nc1c(C)cccc1C)Cc1ccccc1`, the outcome was inactive.

In the case of `CCCCCCC(O)CCCCCCCCCCC(=O)OC` (configuration not stated), the outcome was inactive.

With `CCC[Si](OC(C)=O)(OC(C)=O)OC(C)=O`, the result was inactive.

Turning to `CCC(C)=NO`, the outcome was inactive.

Take `COC(=O)/C=C\C(=O)OC`: the result was inactive.

On to `Cc1cc(-n2nc3ccc(Cl)cc3n2)c(O)c(C(C)(C)C)c1`, for which the result was inactive.

Take `CCCCCCCCCCC1CO1` (configuration not stated): the AC50 was 20 µM (active).

As for `Sc1nc2ccccc2s1`, the outcome was inactive.

On to `Cc1cccnc1`, for which the outcome was inactive.

As for `CCCCC(CC)COC(=O)C=Cc1ccc(OC)cc1` (configuration not stated), the result was inactive.

Turning to `COc1cc(CNC(=O)CCCC/C=C/C(C)C)ccc1O`, the result was inactive.

Regarding `Cc1c(C(N)=O)cc([N+](=O)[O-])cc1[N+](=O)[O-]`, the outcome was inactive.

For `CN(C)c1ccc(C(c2ccccc2)c2ccc(N(C)C)cc2)cc1`, the outcome was inactive.

As for `CCCCCCCCCCCCCCCCCC[N+](C)(C)C`, the AC50 is 3.47 µM (active).

For `C1CN(CCOCCN2CCOCC2)CCO1`, the result was inactive.

Consider `OC(C(F)(F)F)(C(F)(F)F)C(O)(C(F)(F)F)C(F)(F)F`, for which the result was inactive.

In the case of `CC(C)C1OCCN1CCOC(=O)NCCCCCCNC(=O)OCCN1CCOC1C(C)C` (configuration not stated), the result was inactive.

With `COc1ccccc1Oc1c(NS(=O)(=O)c2ccc(C(C)(C)C)cc2)nc(-c2ncccn2)nc1OCCO`, the outcome was inactive.

Consider `CN(C)CCC(c1ccc(Cl)cc1)c1ccccn1` (configuration not stated), for which the outcome was inactive.

As to `CN(C)Cc1cc(C(C)(C)C)c(O)c(C(C)(C)C)c1`, the result was inactive.

Turning to `Oc1cccc2ccccc12`, the result was inactive.

Take `CC[N+](CC)(CC(=O)Nc1c(C)cccc1C)Cc1ccccc1` (tested in a mixture with another compound): the outcome was inactive.

As for `CC(C)CC(=O)CC(C)CC(C)C` (configuration not stated), the result was inactive.

For `CCCCCCCCCC/C=C/C1CC(=O)OC1=O` (configuration not stated), the result was inactive.

On to `COc1ccc(C(=O)c2ccccc2O)c(O)c1`, for which the outcome was inactive.
